# Among all 310,000 compounds or so, about 14,000 (4.5%) showed an effect of 50% or more. The effect is printed as a negative number. The sample holds strong results, similar compounds and a random draw of the others, so the mix is not that of the screen.
# Biological target: human ether-à-go-go-related gene (hERG) potassium channel (human, UniProt Q12809)
# Assay: primary screen, population patch clamp on CHO cells stably expressing hERG; higher = less effect of the substance
# 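Also: peak tail current of the secondary pulse compared with the same well before compound.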
# human ether-à-go-go-related gene (hERG) potassium channel, sequence (Q12809 whole entry, looked up): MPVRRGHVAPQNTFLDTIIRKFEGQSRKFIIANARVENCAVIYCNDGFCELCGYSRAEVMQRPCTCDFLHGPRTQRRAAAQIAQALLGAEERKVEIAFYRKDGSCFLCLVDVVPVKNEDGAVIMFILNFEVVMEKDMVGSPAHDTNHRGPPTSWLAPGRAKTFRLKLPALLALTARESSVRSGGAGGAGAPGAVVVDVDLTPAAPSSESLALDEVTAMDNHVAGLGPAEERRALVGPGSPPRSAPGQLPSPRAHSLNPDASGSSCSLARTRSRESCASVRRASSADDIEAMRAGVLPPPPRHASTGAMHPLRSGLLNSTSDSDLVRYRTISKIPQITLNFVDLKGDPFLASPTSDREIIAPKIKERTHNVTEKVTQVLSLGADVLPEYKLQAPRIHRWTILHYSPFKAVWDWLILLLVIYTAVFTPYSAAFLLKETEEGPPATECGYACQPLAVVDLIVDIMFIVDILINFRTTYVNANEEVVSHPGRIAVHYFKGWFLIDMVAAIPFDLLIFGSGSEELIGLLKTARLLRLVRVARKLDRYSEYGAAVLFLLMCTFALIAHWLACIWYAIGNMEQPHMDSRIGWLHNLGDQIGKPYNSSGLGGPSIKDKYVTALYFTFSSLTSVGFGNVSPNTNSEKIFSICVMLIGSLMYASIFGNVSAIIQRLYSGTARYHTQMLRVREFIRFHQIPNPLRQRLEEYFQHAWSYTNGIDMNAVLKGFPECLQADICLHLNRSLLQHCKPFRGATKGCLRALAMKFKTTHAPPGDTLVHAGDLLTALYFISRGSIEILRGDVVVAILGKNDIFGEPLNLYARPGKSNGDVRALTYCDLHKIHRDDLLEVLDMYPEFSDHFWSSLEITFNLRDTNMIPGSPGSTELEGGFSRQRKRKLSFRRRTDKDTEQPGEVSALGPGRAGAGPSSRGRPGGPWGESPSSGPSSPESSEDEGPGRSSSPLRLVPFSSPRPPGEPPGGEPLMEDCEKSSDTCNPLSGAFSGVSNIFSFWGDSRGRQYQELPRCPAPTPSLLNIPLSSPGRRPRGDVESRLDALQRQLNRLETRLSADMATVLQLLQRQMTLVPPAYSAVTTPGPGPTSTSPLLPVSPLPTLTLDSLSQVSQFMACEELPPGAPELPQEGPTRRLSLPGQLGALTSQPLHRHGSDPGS
row,Structure (SMILES),"hERG current change (%, negative = inhibition) at 10uM"
1,Cc1ccc(N2CCN(CC(O)COc3cccc4ccccc34)CC2)cc1 (centres unmarked),-25.1%
2,COc1ccc(-n2c(Cc3cccn3C)nnc2SCC(=O)N2CCCc3ccccc32)cc1,-13.9%
3,CC1CCCN(CC(O)COc2ccc(-c3ccccc3)cc2)C1 (centres unmarked),-73.4%
4,COc1ccc2nc3c(c(-c4ccccc4)c2c1)CCC3,-5.34%
5,CC(C)=CCCC(C)CN1CCC(n2nccc2NC(=O)C2CCCC2)CC1 (centres unmarked),-70.8%
6,CC(C)(C)c1nnc(NC(=O)NS(=O)(=O)c2ccccc2)s1,19.7%
7,COc1cccc(CN2CCCC(CNC(=O)c3ccc(F)cc3)C2)c1OC (centres unmarked),-49.1%
8,O=C(Cc1ccccc1)NCCc1c[nH]c2ccccc12.O=C(O)C(=O)O,16.4%
9,COc1ccccc1NC(=S)NC(=O)C(C)C,-21.8%
10,O=C1C(Cl)=C(Nc2cccc(O)c2)C(=O)N1Cc1ccccc1,-62.4%
11,Cc1cc(NC(=O)c2cnn3cccnc23)no1,-0.805%
12,Cc1cc(C)c(C)c(OCCOCCNCc2ccccc2)c1.O=C(O)C(=O)O,-54.2%
13,CCn1cc(C(=O)NCc2ccco2)c(=O)c2cc(S(=O)(=O)N3CCC(C)CC3)ccc21,-36.5%
14,O=c1c2ccccc2[nH]c(=S)n1CCCN1CCN(c2ccccc2)CC1,-19.7%
15,CN(CC(=O)Nc1ccc(Cl)c(S(=O)(=O)N2CCOCC2)c1)C(=O)c1cccs1,-44.2%
16,COc1cc([N+](=O)[O-])ccc1NC(=O)CN1CCOCC1,9.44%
17,COC(=O)c1ccc(S(=O)(=O)N2CCC(c3nc4ccccc4o3)CC2)cc1,1.99%
18,COc1cccc(C(=O)NC2CCCN(C3Cc4ccccc4C3)C2)c1OC (centres unmarked),-41.7%
19,Cc1ccc(S(=O)(=O)Nc2ccc(Cl)cn2)cc1C,15%
20,Cc1ccc(-n2ncc3c2CCCC3NC(=O)CSc2ccccn2)cc1C (centres unmarked),-17.2%
21,COc1ccc(S(=O)(=O)N/N=C(/C)c2ccco2)cc1,-6.76%

row,Structure (SMILES),"hERG current change (%, negative = inhibition) at 10uM"
1,CCCCCCCNC(=O)CN1C(=O)CSc2ccc(S(=O)(=O)N3CCOCC3)cc21,-17.7%
2,COc1ccc(N2CCN(C(=O)C3CCN(S(=O)(=O)c4cccs4)CC3)CC2)cc1,-49.3%
3,N#C/C(=C\c1ccc(C#N)cc1)C(=O)N1CCCC1,7.75%
4,CC(C(=O)Nc1ccc(Br)cc1C(=O)c1ccccc1)N1CCOCC1 (centres unmarked),-58.6%
5,C/C(=N\NC(=O)CNc1cccc2ccccc12)c1ccc(Br)s1,6.57%
6,CCOC(=O)C1(Cc2ccc(Cl)cc2)CCN(Cc2nccn2CC)CC1,-67.6%
7,COc1ccc(/C=N\NC(=O)c2nn(C)cc2Cl)cc1CN1CCOCC1,-10.6%
8,CCCCSc1nc(C)cc(NC(=S)Nc2ccc(OC)cc2)n1,-25.4%
9,N#Cc1c(-c2ccccc2)ccn(Cc2cccc(Cl)c2)c1=O,8.43%
10,CCC(C)[C@H](NC(=O)N1CC(=O)Nc2ccccc21)C(=O)N1CCC[C@@H]1C(=O)O (some centres unmarked),13.5%
11,O=C(CNC(=O)c1ccc(Br)cc1)NCCc1nc2ccccc2[nH]1,-6.76%
12,N#Cc1ccccc1OCC(=O)OCC(=O)N1CCN(C(=O)c2ccco2)CC1,3.22%
13,Cl.Nc1nonc1C(=O)NCCNCc1c(OCc2ccccc2F)ccc2ccccc12,-11.9%
14,Cc1ccc(NC(=S)NCC2CCN(C(C)c3ccccc3)C2)cc1C (centres unmarked),-44.6%
15,COc1ccccc1C(=O)OCn1nnc2ccccc2c1=O,-1.17%
16,COc1ccc(S(=O)(=O)NCc2ccco2)cc1C(=O)N1CCOCC1,21%
17,COc1ccc(Nc2nc(N3CCCCC3)nc3ccccc23)c(OC)c1,-62.9%
18,CCOc1ccc(NC(=O)NCC2CCN(c3ccc(OC)cc3)C2)cc1 (centres unmarked),-7.35%
19,COc1ccc(/C=N/Nc2cc(C)nc3ccccc23)cc1,-63.3%
20,CCOC(=O)N1CCN(C(=O)CSc2nnc(-c3ccccc3OC)o2)CC1,-12.9%
21,CCOC(=O)C1(CCOC)CCN(Cc2cc3ccccc3s2)CC1,-22.5%

row,Structure (SMILES),"hERG current change (%, negative = inhibition) at 10uM"
1,CC(c1ccccc1)n1c(N2CCNCC2)nc2c1c(=O)[nH]c(=O)n2C (centres unmarked),6.32%
2,Cc1cccc(N(CC(=O)NCCSCc2ccccc2)S(C)(=O)=O)c1,26.5%
3,CCN(CC)C(=O)Oc1ccc(Br)cc1C(=O)Nc1ccc(F)c(Cl)c1,2.76%
4,O=C1C2CCCN2C(c2ccccc2F)N1c1cccc(Cl)c1 (centres unmarked),3.69%
5,Cc1noc(C)c1CSCC(=O)Nc1cc(S(C)(=O)=O)ccc1Cl,0.564%
6,O=C(NC(=C(Cl)Cl)S(=O)(=O)c1ccc(Cl)cc1)c1ccccc1,3.23%
7,CC(C)[C@H](NC(=O)N1CCC(Cc2ccccc2)CC1)C(=O)O,6.12%
8,O=C(COc1ccc(Cl)cc1)N1CCN(c2ccc([N+](=O)[O-])c(N3CCOCC3)c2)CC1,-71.5%
9,Cl.N=c1sccn1CC(=O)Nc1ccc2c(c1)CCC2,-14.1%
10,CCCCCCC(=O)N1C/C=C\C(c2ccc(OC)cc2)N(Cc2ccc(F)cc2)C(=O)C1 (centres unmarked),-43.7%
11,CCOCCCN(C)C1CCN(C(=O)c2oc3ccccc3c2NC(=O)c2cccc([N+](=O)[O-])c2)CC1,-79.7%
12,O=C(NCCc1ccccc1)c1cnc2ccccn2c1=O,-12%
13,O=C(c1cc2sccc2n1Cc1ccccc1)N1CCc2ccccc21,-2.82%
14,Cc1sc2cc3c(c(C(=O)c4ccccc4)[n+]2c1C)-c1cccc2cccc-3c12.[Br-],-77.1%
15,Cc1cc(C)n(CCN(C)C(=O)CCc2nnc(-c3ccc4c(c3)OCO4)o2)n1,-51.7%
16,COc1ccc(NC2c3ccccc3C(=O)N2Cc2ccc3c(c2)OCO3)cc1 (centres unmarked),-17.7%
17,COc1ccc(Br)cc1CN1CCCC(C(=O)N2CCCCCC2)C1.O=C(O)C(=O)O (centres unmarked),-62.4%
18,CN1CCN(c2ccc(S(=O)(=O)N3CCCCC3)cc2NC(=O)c2ccc(C#N)cc2)CC1,-41.7%
19,COc1ccc(CCn2c(=N)c(C(=O)NCC3CCCO3)cc3c(=O)n4ccccc4nc32)cc1OC (centres unmarked),-75.9%
20,Cc1oc(-c2ccc(Cl)cc2)nc1CS(=O)CC(=O)NC1CC1 (centres unmarked),8.75%

# From article PMC4336329 (PLoS ONE, 2015)
